The record followed here is PubChem BioAssay (NCI).

Test [1] can be described thus: NCI Yeast Anticancer Drug Screen. Data for the rad50 strain (AID 155).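 Note: 0% = growth of vehicle-only cultures of the same strain.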 The conditions noted are these: S. cerevisiae rad50 strain growth inhibition, hits give high values; at 50.0 µM unless noted. In a few lines: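 Readout: growth inhibition relative to vehicle-treated cultures. Compound exposure was carried out in a genetically defined yeast strain deficient in DNA damage repair.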

Test [2] is described as follows: NCI Yeast Anticancer Drug Screen. Data for the mec2-1 strain (AID 157). The conditions noted are these: S. cerevisiae mec2-1 strain, hits give high values; at 50.0 µM unless noted. The method, boiled down: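 Strain: mec2-1 (DNA repair/cell cycle alteration). Compound exposure, then growth measured; inhibition expressed relative to vehicle.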
A short description of test [3]: NCI Yeast Anticancer Drug Screen. Data for the sgs1 mgt1 strain (AID 161).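 Note: 0% = growth of cultures given vehicle only.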 The conditions noted are these: S. cerevisiae sgs1 mgt1 strain, hits give high values; at 50.0 µM unless noted. In a few lines:
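Genetically altered yeast, compound exposure, growth inhibition relative to vehicle.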

Test [4] can be described thus: NCI Yeast Anticancer Drug Screen. Data for the cln2 rad14 strain (AID 165).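 Note: 0% = growth equal to vehicle treated cultures.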 The following applies: S. cerevisiae cln2 rad14 strain, hits give high values; at 50.0 µM unless noted. The method, boiled down: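 Compounds are applied to the cln2 rad14 yeast strain, and growth is then compared with that of vehicle-treated cultures to give inhibition.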
Test [5] can be described thus: NCI Yeast Anticancer Drug Screen. Data for the bub3 strain (AID 167). The conditions noted are these: S. cerevisiae bub3 mutant strain, hits give high values; at 50.0 µM unless noted. In a few lines:
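Readout: yeast growth inhibition, expressed relative to vehicle-only wells. The test organism is a mutant strain from a panel with lesions in DNA repair or checkpoint genes.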

A short description of test [6]: NCI Yeast Anticancer Drug Screen. Data for the mlh1 rad18 strain (AID 175). The conditions noted are these: S. cerevisiae mlh1 rad18 strain growth inhibition, hits give high values; at 50.0 µM unless noted. In a few lines: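 Read-out is yeast growth inhibition, calculated against vehicle-only controls. The compound was applied to a strain engineered with DNA damage repair alterations.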

Several values for one entry are separate records, joined by “and”; a condition that tells them apart may be missing. Equal values may be shown once. Compounds without any hit were thinned out: in the full panel of roughly 79,000, 15% have a hit. A number with no mark means an inactive call. Activity calls are given as the source filed them. Cut-off read from the data, not from the text of the source: active = growth inhibition above about 70%; inactive = the rest.

Take `Cc1ncc(CO)c(CO)c1O`: the growth inhibition in test [1] is 3.05% and -8.25%; in test [2], -2.95% and -14%; in test [3], -4.2%; in test [4] it was 2.4%; in test [5], 7%; in test [6] it was 45.8% and -5.65%.

Consider `COC(=O)C(NC(=O)c1ccccc1)C(c1ccc(Cl)cc1)P(=O)(OC)OC` (centres undefined), for which the growth inhibition in test [1] is -19.6%; in test [2] it was -1%; in test [3] it was 12%; in test [4], 22.2%; in test [5] it was -7.85%; in test [6], -17.9%.

On to `Cc1cc(C)c(S)c(C)c1.[Cu+2]`, for which the growth inhibition in test [1] is -29.1%; in test [2], -10.3%; in test [3], -5.85%; in test [4], -53.2%; in test [5] it was -28.9%; in test [6] it was -2.55%.

Regarding `COc1ccc(Br)cc1C1OC(=O)c2c(OC)c(OC)cc([N+](=O)[O-])c21` (centres undefined), the growth inhibition was 33.9% in test [1]; 5.25% in test [2]; 20.5% in test [3]; 8.2% in test [4]; 2.3% in test [5]; 18.2% in test [6].

As to `OCCCCCSc1ccccc1`, the growth inhibition in test [1] is 17.4%; in test [2] it was 4.35%; in test [3], 7.95%; in test [4], 1.95%; in test [5], -11.1%; in test [6] it was 7.3%.

On to `Cc1cc(Cl)ccc1OCC(=O)NCCO`, for which the growth inhibition was 33.4% in test [1]; 19.9% in test [2]; 13.8% in test [3]; 10.4% in test [4]; 2.8% in test [5]; 12% in test [6].

Regarding `N#CSC(C(=O)c1ccccc1)c1ccccc1` (centres undefined), the growth inhibition is 94.2% (active) in test [1]; 60.6% in test [2]; 91.2% (active) in test [3]; 89% (active) in test [4]; 95.2% (active) in test [5]; 91.3% (active) in test [6].

`COC(=O)c1ccccc1NC(=O)Cc1ccccc1`: the growth inhibition in test [1] was -0.5%; in test [2], -27.1%; in test [3] it was 15.9%; in test [4], -5.65%; in test [5], 37.2%; in test [6] it was -15.7%.

Regarding `CN(N)c1nc(N)c(C#N)c(C#N)c1C#N`, the growth inhibition in test [1] was -16.8%; in test [2], -22.5%; in test [3], -4.9%; in test [4] it was 11.7%; in test [5], -2.65%; in test [6], 3.9%.

Take `CC(=O)N(C)c1ccc(NC(=O)C2CCCCC2C(=O)O)cc1` (centres undefined): the growth inhibition in test [1] is 6.95%; in test [2], 8.6%; in test [3], 6.2%; in test [4] it was 3.65%; in test [5], 22.2%; in test [6], -14.2%.

Turning to `O=[N+]([O-])c1cccc(C2=NN(c3ccccc3)C3c4cc(Br)ccc4OCC23)c1` (centres undefined), the growth inhibition in test [1] was -10.8%; in test [2], -18.4%; in test [3] it was -17.6%; in test [4], 2.45%; in test [5], 10.2%; in test [6], -31.7%.

For `CC1=CC(C)(C)N(C)C(N)=N1`, the growth inhibition in test [1] was -4.45%; in test [2] it was -3.1%; in test [3] it was -5.3%; in test [4] it was -43.2%; in test [5], -2.65%; in test [6], -1.75%.

Regarding `CCc1nnc2c(C)c(C)nc(C)n12`, the growth inhibition is 21.2% in test [1]; 1.55% in test [2]; -16% in test [3]; -16.1% in test [4]; 17.2% in test [5]; 1.6% in test [6].

For the molecule `CC(=O)NC1C(OCc2ccccc2)OC(CO)C(O)C1OCC(=O)NC(C)C(=O)NC(CCC(=O)NCCCCCNc1c2ccccc2nc2cccc([N+](=O)[O-])c12)C(N)=O` (centres undefined), the growth inhibition in test [1] is 78.8% (active); in test [2], 87.3% (active); in test [3], 79% (active); in test [4], 78.8% (active); in test [5], 53.5%; in test [6] it was 89% (active).

For `O=[N+]([O-])c1ccn(Cc2ccccc2)c1`, the growth inhibition is -6.25% in test [1]; 2.95% in test [2]; 5.65% in test [3]; -41.5% in test [4]; -14.2% in test [5]; 9.5% in test [6].

For the molecule `O=C(N1CCN(C(=O)S(=O)(=O)c2ccccc2)CC1)S(=O)(=O)c1ccccc1`, the growth inhibition was 29.9% in test [1]; -16.9% in test [2]; 19.8% in test [3]; 20.1% in test [4]; 1.85% in test [5]; -3.55% in test [6].

Turning to `Nc1cc2c(cc1[N+](=O)[O-])-c1ccc(Cl)cc1C2=O`, the growth inhibition in test [1] was 58.5%; in test [2], -2.45%; in test [3], 1.45%; in test [4], 7.5%; in test [5], -1.95%; in test [6], 41.2%.

Consider `OC12c3ccccc3C1CCCCCCCCCC21OCCCO1` (centres undefined), for which the growth inhibition in test [1] is -2.65%; in test [2], -19.8%; in test [3], -42.6%; in test [4], 6.4%; in test [5], -30.4%; in test [6], -23.6%.

Take `CC(O)COC(C)C` (centres undefined): the growth inhibition in test [1] was 8.55%; in test [2] it was -5.7%; in test [3] it was 17.7%; in test [4] it was 2.85%; in test [5], -1.85%; in test [6] it was 19.8%.
